Data reported in PubChem BioAssay (Tox21).
Several values for one entry are separate records, joined by “and”; a condition that tells them apart may be missing. Equal values may be shown once. Results filed as inconclusive are left out. A number with no mark means an inactive call. Activity calls are given as the source filed them. Calls follow the shape of the dose curve; as a rule, active = well fitted cell-killing curve with a large enough effect in the repeat runs; inconclusive = weak or mixed curves; inactive = flat fitted curve, though single readings scatter.

Assay: qHTS RealTime-Glo MT Cell Viability Assay in HepG2 cells - 24 hour (AID 1224867); also: nearly all actives have a fitted effect of over 50% in size
Details: RealTime-Glo luminescence; series mostly up to 76.8 µM; activity change, negative = cytotoxicity: at the top concentration
Text: U.S. Tox21 Program National Center for Advancing Translational Sciences [NCATS] NIH Chemical Genomics Center [NCGC] U.S. Environmental Protection Agency [EPA] National Institutes of Environmental Health Sciences [NIEHS] National Toxicology Program [NTP] U.S. Food and Drug Administration [FDA] Tox21 Assay Overview: Measure of cell viability is critical in the cell-base assay. Analysis of cell viability is necessary for the characterization of cell responses to cytotoxic drugs and environmental stress. A RealTime-Glo MT Cell Viability Assay to monitor cell viability in real time of continues cell culture during 40 hours of compound treatment was used to screen Tox21 10K library compounds in HepG2 cells. The RealTime-Glo MT Cell Viability Assay is a nonlytic, homogeneous, bioluminescent method to measure cell viability in real time using a simple, plate-based method. The assay involves adding NanoLuc luciferase and a cell-permeant prosubstrate to cells in culture. Viable cells reduce the proprietary prosubstrate to generate a substrate for NanoLuc luciferase. This substrate diffuses from cells into the surrounding culture medium, where it is rapidly used by the NanoLuc Enzyme to produce a luminescent signal. The signal correlates with the number of viable cells, making the assay well suited for cytotoxicity studies.
Tox21 Assay Protocol Summary: The mixture of HepG2 cell suspension and reagents were dispensed at 600cells/6 ul/well in 1536-well tissue culture treated black solid bottom plates using a Multidrop dispenser. After the assay plates were incubated at a 37 C/5% CO2 incubator for 5 hours, 23 nL of compounds dissolved in DMSO, positive and negative controls was transferred to the assay plate by a pintool work station. The plates were incubated at 37 C for 40 hours. The luminescence intensity were measured at 0h, 8h, 16h, 24h, 32h and 40h time points using ViewLux plate reader during compound treatment.
% is scaled to controls: 0 for no effect and ±100 for the full control effect; potency is read from the fitted curve at half-maximal effect.

| Structure (SMILES) | activity change, negative = cytotoxicity | Potency |
| --- | --- | --- |
| CC(=O)Oc1cc2c(s1)CCN(C(C(=O)C1CC1)c1ccccc1F)C2 (stereo not given) | -3.38% [at 35.3 µM] |  |
| CC(C)=CCC1=C(O)c2ccccc2C(=O)C1=O | -4.97% |  |
| CC[N+](CC)(CC)CCOC(=O)C(C1CCCC1)C1CCCC1 | 0.499% [at 35.3 µM] |  |
| Sc1nc2ccccc2s1 | -2.35% |  |
| O=C(O)c1ccc2cc(C(=O)O)ccc2c1 | -4.1% |  |
| CCCCCCCCCCCCCCCC[N+](C)(C)CC |  | 24.6 µM (active) and 23.9 µM (active) |
| OC12N=C(c3ccccc3)SC1Cc1cc(Cl)ccc12 (stereo not given) | -13.7% |  |
| OCC(F)(F)F | 0.686% |  |
| COc1ccc2cc1Oc1ccc(cc1)C[C@H]1c3c(cc4c(c3Oc3cc5c(cc3OC)CCN(C)[C@@H]5C2)OCO4)CCN1C |  | 23.9 µM (active) |
| Nc1ccc(NCCO)c([N+](=O)[O-])c1 | -9.42% |  |
| COC(C)=O | -0.101% |  |
| CC(C)CCOC(=O)/C=C/c1ccccc1 | 0.713% |  |
| O=C(O)CN(CCN(CC(=O)O)CC(=O)O)CC(=O)O | 3.3% [at 2.72 µM] |  |
| CCCC(=O)OC(C)(C)Cc1ccccc1 | -4.12% |  |
| CCn1c2ccccc2c2cc([N+](=O)[O-])ccc21 | -24.5% |  |
| COc1c(C)c2c(c(O)c1C/C=C(\C)CCC(=O)OCCN1CCOCC1)C(=O)OC2 | 2.15% [at 35.3 µM] |  |
| Cc1cc(-c2ccc(N=Nc3cc(S(=O)(=O)O)c4ccccc4c3N)c(C)c2)ccc1N=Nc1cc(S(=O)(=O)O)c2ccccc2c1N | -8.19% |  |
| O=c1c(O)c(-c2ccc(O)cc2O)oc2cc(O)cc(O)c12 | -0.888% |  |
| CCCCCc1ccc(Cl)cc1 | 2.81% |  |
| CCN1C(=O)c2ccccc2C1Nc1ccc(OCCN2CCCCC2)cc1 (stereo not given) | -4.82% [at 35.3 µM] |  |

| Structure (SMILES) | activity change, negative = cytotoxicity | Potency |
| --- | --- | --- |
| CCCCCCC1CCCC(=O)O1 (stereo not given) | -0.338% |  |
| CCOC(=O)NNc1ccc(N(CC)CC(C)O)nn1 (stereo not given) | 2.03% [at 35.3 µM] |  |
| Fc1ccc(C(c2ccc(F)cc2)N2CCNCC2)cc1 | -9.97% [at 35.3 µM] |  |
| Cc1c(C)c([N+](=O)[O-])c(C(C)(C)C)c([N+](=O)[O-])c1C | -9.65% |  |
| CC1=Nc2ccccc2C1(C)C | 0.069% |  |
| S=C([S-])NCCNC(=S)[S-].S=C([S-])NCCNC(=S)[S-].[Mn+2].[Zn+2] | -20.3% [at 35.3 µM] |  |
| CN(C)Cc1cc(C(C)(C)C)c(O)c(C(C)(C)C)c1 | -3.65% |  |
| COC1=C(OC)C(=O)C(CCCCCCCCCCO)=C(C)C1=O | -21% [at 35.3 µM] |  |
| CCCC(=O)OCOC(=O)C1=C(C)NC(C)=C(C(=O)OC)C1c1cccc(Cl)c1Cl (stereo not given) | -14.4% [at 35.3 µM] |  |
| O=C(O)O | 3.08% [at 6.97 µM] |  |
| OC1CCC(C2CCCCC2)CC1 (stereo not given) | -11.1% |  |
| Cc1ccc(-c2ccccc2)cc1 | 0.306% |  |
| CC(=O)CC(=O)Nc1ccc(S(=O)(=O)O)cc1 | -0.604% |  |
| O=C(O)CCN(C1(C(=O)NO)CCCC1)S(=O)(=O)c1ccc(Oc2ccc(F)cc2)cc1 | 6.7% |  |
| C=CC(=O)OCCOC(=O)C=C | -2.87% |  |
| CCCCCCCCCCCCCC[N+](C)(C)C |  | 11.9 µM (active) and 21.8 µM (active) and 23.9 µM (active) |
| Cc1cc(=O)oc2cc(O)cc(O)c12 | -4.07% |  |
| Nc1nc2c(ncn2COCCO)c(=O)[nH]1 | 0.649% [at 35.3 µM] |  |
| CCOc1ccc2ccccc2c1C(=O)N[C@@H]1C(=O)N2[C@@H]1SC(C)(C)[C@@H]2C(=O)O | 7.08% [at 35.3 µM] |  |
| C1CCC(SSC2CCCCC2)CC1 | -0.373% |  |
